Unmarked numbers belong to inactive results. How the calls were made is not given here.
Each compound was assayed against thrombin (human, UniProt P00734) (assay: primary screen, binary call; higher = more effect of the substance). Conditions: 200 µM.
Parameters: screenings were carried out in duplicate in one independent experiment
Protocol: Protease inhibitory assays were performed in transparent microtiter plates in a final volume of 200 µL with the use of chromogenic substrates. The reaction rates in the absence and in the presence of the inhibitor were measured; screenings were carried out in duplicate in one independent experiment and Ki values were determined in triplicate in two independent experiments.

Compound	Thrombin
COc1ccccc1CC1CCNCC1.Cl	0
O=C1CC(CSc2ccc(Cl)cc2)=NN1	0
Oc1ccc(C2CCNCC2)cc1	0
CS(=O)(=O)Nc1ccc(C(=O)O)cc1	0
COc1ccc(C2=CCNCC2)cc1	0
O=C(NC1CC1)c1ccccc1O	0
O=C(CN1CCNCC1)c1ccccc1	0
CCCN1C(=O)CC(=O)NC1=S	0
O=C(c1ccccc1)N1CCC(CO)CC1	0
Cc1nc(-c2ccccc2)cs1	0
O=C(c1ccccc1F)N1CCNCC1	0
O=c1ccc2c([nH]1)CCCC2	0
O=C1CCN(c2ccccn2)CC1	0
Cc1cc(-c2ccccc2)n[nH]1	0
c1ccc(Nc2nncs2)cc1	0
CCn1cnc2ccccc21	0
O=C1CCC(=O)N(c2ccccc2)N1	0
O=C1CCCc2occc21	0
CC(=O)c1ccc2c(c1)CCCN2	0
Clc1ccc2nnnn2n1	0

Compound	Thrombin
CCN(CC)c1cccc(C)c1	0
c1ccc2sc(N3CCNCC3)nc2c1	0
C1=C[C@H]2O[C@@H]1c1ccccc12	0
O=C(c1ccncc1)N1CCNCC1	0
NC(=O)N1CCC(C(=O)O)CC1	1 (active)
O=C(CN1CCCC1)c1ccccc1Cl	0
O=C1CNCCN1c1ccccc1	0
O=C1NC2(CCCC2)Nc2ccccc21	0
FC1(F)CNCC(F)(F)O1	0
CS(=O)(=O)c1ccc(OC(F)(F)F)cc1	0
CC(CN)N1CCc2sccc2C1 (stereo not shown)	0
NC(c1ccccc1)c1ccccc1	0
NCC1(c2ccccc2)CCOCC1	0
CC(=O)c1sc(-c2ccc(O)cc2)nc1C	1 (active)
N#Cc1ccc2ncsc2c1	0
Cc1cc(C)c2c(=O)[nH]n(C)c2n1	0
COc1ccccc1C1CCNCC1	0
c1ccc2c(N3CCNCC3)ccnc2c1	0
Oc1ccccc1N1CCCCC1	0
CCc1nccn1CC(=O)O	0
